According to PubChem BioAssay (Tox21):
Several values for one entry are separate records, joined by “and”; a condition that tells them apart may be missing. Identical values can stand only once. Inconclusive results are not listed. Activity calls are given as the source filed them. Unless noted, the call rests on the fitted dose curve; in most records, active means well fitted curve in the direction sought with a large enough effect in the repeat runs; inconclusive means weak or mixed curves; inactive means no such curve, though single readings can be large; an effect the other way counts as inactive or inconclusive.

Assays:
[1] = qHTS assay to identify small molecule agonists of H2AX (AID 1224845; active means well fitted activation curve with a large enough effect in the signal ratio in the repeat runs, not every such curve was filed as active; the % refers to the signal ratio)
Outline: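 Wild-type CHO-K1 cells plated overnight, then exposed 3 hr at 37C to compounds at 15 concentrations (0.76% DMSO). Lysed, then HTRF anti-pH2AX(S139)-cryptate/anti-H2AX-d2 detection after 24 hr at room temperature; emissions 665 and 620 nm.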

[2] = qHTS assay to identify small molecule agonists of the hypoxia (HIF-1) signaling pathway (AID 1224846; active means well fitted activation curve with a large enough effect in the signal ratio in the repeat runs, not every such curve was filed as active; the % refers to the signal ratio)
Outline: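 HRE-bla ME-180 cells (beta-lactamase reporter under hypoxia response element) were plated at 2,000 cells/well in medium with 0.5% dialyzed FBS, rested 5 hrs, then given compounds in DMSO for 17 hrs at 37C, 5% CO2. Reporter induction was read with CCF4-AM FRET substrate.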

[3] = qHTS assay to identify small molecule agonists of H2AX - cell viability counter screen (AID 1224847; calls by dose curve; further: top concentration of the series differs between compounds; nearly all actives have a fitted effect of over 30% in size)
Outline: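 CHO-K1 wt, 1000 cells/well, o/n 37C; cpds 15 conc, 3 h 37C, 0.76% DMSO; CellTiter-Glo, 30 min RT, luminescence.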

[4] = A CellTox Green Cytotoxicity Assay to monitor cytotoxicity in HEK293 cells - 0 hour (AID 1224869); further: nearly all actives have a fitted effect of over 50% in size
Outline: (§1)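 HEK293 cells premixed with CellTox Green dye were seeded at 600 cells/well and left 5 h at 37 C/5% CO2 before pin transfer of 23 nL compound in DMSO. Fluorescence from dye bound to dead-cell DNA was read during 40 h treatment.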

[5] = qHTS RealTime-Glo MT Cell Viability Assay in HepG2 cells - 40 hour (AID 1224870); further: nearly all actives have a fitted effect of over 50% in size
Outline: (§2)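 HepG2 cells mixed with RealTime-Glo MT reagents (NanoLuc plus cell-permeant prosubstrate) were seeded at 600 cells/well, incubated 5 h at 37 C/5% CO2, then pinned with compounds in DMSO; nonlytic luminescence tracked viability during 40 h treatment.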

[6] = A CellTox Green Cytotoxicity Assay to monitor cytotoxicity in HEK293 cells - 40 hour (AID 1224871); further: nearly all actives have a fitted effect of over 45% in size
Outline: as §1

[7] = qHTS RealTime-Glo MT Cell Viability Assay in HEK293 cells - 16 hour (AID 1224872); further: top concentration of the series differs between compounds; nearly all actives have a fitted effect of over 50% in size
Outline: (§3)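 Cells + reagent dispensed (600 cells/well, HEK293) → 5 h at 37 C/5% CO2 → 23 nL compound in DMSO pinned → 40 h at 37 C → luminescence read at 0, 8, 16, 24, 32, 40 h.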

[8] = qHTS RealTime-Glo MT Cell Viability Assay in HepG2 cells - 8 hour (AID 1224873); further: nearly all actives have a fitted effect of over 55% in size
Outline: as §2

[9] = qHTS RealTime-Glo MT Cell Viability Assay in HEK293 cells - 40 hour (AID 1224874); conditions: RealTime-Glo luminescence; max response: stronger effect = lower value; further: nearly all actives have a fitted effect of over 50% in size
Outline: (§4)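 HEK293 cells mixed with RealTime-Glo reagents (NanoLuc plus cell-permeant prosubstrate) at 600 cells/well, preincubated 5 h at 37 C/5% CO2, then given 23 nL compound in DMSO. Nonlytic luminescence from viable cells was read at 0, 8, 16, 24, 32 and 40 h.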

[10] = A CellTox Green Cytotoxicity Assay to monitor cytotoxicity in HEK293 cells - 24 hour (AID 1224875); further: nearly all actives have a fitted effect of over 45% in size
Outline: as §1

[11] = A CellTox Green Cytotoxicity Assay to monitor cytotoxicity in HepG2 cells - 16 hour (AID 1224876); further: nearly all actives have a fitted effect of over 45% in size
Outline: (§5)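 HepG2 cells were seeded together with the CellTox Green dye at 600 cells/well, left 5 h at 37 C/5% CO2, then given compounds in DMSO. Fluorescence from dye bound to dead-cell DNA was read repeatedly over 40 h of treatment at 37 C.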

[12] = qHTS RealTime-Glo MT Cell Viability Assay in HepG2 cells - 32 hour (AID 1224877); further: nearly all actives have a fitted effect of over 55% in size
Outline: (§6)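 Real-time, nonlytic viability: 600 HepG2 cells/well mixed with NanoLuc enzyme plus prosubstrate; 5 h settle, compound (DMSO) added by pintool; luminescence monitored over 40 h at 37 C.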

[13] = A CellTox Green Cytotoxicity Assay to monitor cytotoxicity in HepG2 cells - 24 hour (AID 1224878); further: nearly all actives have a fitted effect of over 45% in size
Outline: as §5

[14] = A CellTox Green Cytotoxicity Assay to monitor cytotoxicity in HepG2 cells - 40 hour (AID 1224879); further: nearly all actives have a fitted effect of over 40% in size
Outline: as §5

[15] = qHTS RealTime-Glo MT Cell Viability Assay in HEK293 cells - 0 hour (AID 1224880)
Outline: as §4

[16] = A CellTox Green Cytotoxicity Assay to monitor cytotoxicity in HEK293 cells - 32 hour (AID 1224881); further: nearly all actives have a fitted effect of over 40% in size
Outline: as §1

[17] = qHTS RealTime-Glo MT Cell Viability Assay in HEK293 cells - 32 hour (AID 1224868)
Outline: as §3

[18] = qHTS assay to identify small molecule antagonists of the estrogen related receptor (ERR) signaling pathway from Tox21 library (AID 1224848); further: nearly all actives have a fitted effect of over 50% in size
Outline: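 Screening used an ERR reporter line supplied by NTP, exposed for 18 h at 37 C to library compounds delivered in DMSO. Signal was luciferase luminescence developed with ONE-Glo at room temperature for 30 min.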

[19] = qHTS assay to identify small molecule agonists of the estrogen related receptor (ERR) signaling pathway from Tox21 library (AID 1224849; calls by dose curve; further: nearly all actives have a fitted effect of over 15% in size); conditions: ERR reporter cell line, ONE-Glo luciferase, 18 h; at 92.4 µM (top of the series)
Outline: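 ERR reporter cell line (NTP) seeded, rested 6 h at 37 C/5% CO2, then pinned with Tox21 compounds in DMSO. After 18 h at 37 C, ONE-Glo luciferase luminescence was read following 30 min at room temperature.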

[20] = qHTS RealTime-Glo MT Cell Viability Assay in HepG2 cells - 24 hour (AID 1224867); further: nearly all actives have a fitted effect of over 50% in size
Outline: as §6
On the % scale 0 is the no-effect control and ±100 the full control effect.

CC[N+]1(CCOC(=O)C(O)(c2ccccc2)c2ccccc2)CCCCC1
inactive: Potency [1] | outcome [2] | Potency [3] | Potency [4] | Potency [5] | Potency [6] | Potency [7] | Potency [8] | max response [9] 4.06% | Potency [10] | Potency [11] | Potency [12] | Potency [13] | Potency [14] | outcome [15] | Potency [16]

C[N+](C)(C)CC1CO1 (centres undefined)
inactive: Potency [1] | outcome [2] | Potency [3] | Potency [17] | Potency [4] | Potency [5] | Potency [6] | Potency [7] | Potency [8] | Potency [11] | Potency [12] | Potency [14] | outcome [15] | Potency [16]

O=C(O)C(Cl)(Cl)Br
inactive: Potency [1] | outcome [2] | Potency [3] | Potency [17] | Potency [4] | Potency [5] | Potency [6] | Potency [7] | Potency [8] | max response [9] 0.585% | Potency [11] | Potency [12] | Potency [14] | outcome [15] | Potency [16]

ClCc1ccccc1Cl
inactive: Potency [1] | outcome [2] | Potency [18] | activity change, positive = activation [19] 8.41% | Potency [20] | Potency [17] | Potency [4] | Potency [5] | Potency [6] | Potency [7] | Potency [8] | max response [9] -3.09% | Potency [10] | Potency [11] | Potency [12] | Potency [14] | outcome [15]

CCNC(=O)NC(=O)/C(C#N)=N/OC
inactive: Potency [1] | outcome [2] | Potency [18] | activity change, positive = activation [19] -6.66% | Potency [4] | Potency [5] | Potency [6] | Potency [7] | Potency [8] | max response [9] 18.1% | Potency [10] | Potency [11] | Potency [12] | Potency [14] | outcome [15] | Potency [16]

CCCCCBr
inactive: Potency [1] | outcome [2] | Potency [3] | Potency [4] | Potency [5] | Potency [6] | Potency [11] | Potency [12] | Potency [13] | Potency [14] | outcome [15] | Potency [16]

CC(CC(C(N)=O)(c1ccccc1)c1ccccc1)N(C)C (centres undefined)
inactive: Potency [1] | outcome [2] | Potency [3] | Potency [17] | Potency [4] | Potency [5] | Potency [6] | Potency [7] | Potency [10] | Potency [11] | Potency [12] | Potency [13] | Potency [14] | outcome [15] | Potency [16]

C=CC(=O)NC(C)(C)CC(C)=O
inactive: Potency [1] | outcome [2] | Potency [17] | Potency [5] | Potency [6] | Potency [7] | Potency [8] | max response [9] 3.92% | Potency [10] | Potency [11] | Potency [12] | Potency [13] | Potency [14] | outcome [15] | Potency [16]

CCN(C(C)=O)c1cccc(-c2ccnc3c(C#N)cnn23)c1
inactive: Potency [1] | outcome [2] | Potency [3] | Potency [17] | Potency [4] | Potency [5] | Potency [6] | Potency [7] | Potency [8] | max response [9] -13.6% | Potency [10] | Potency [11] | Potency [12] | Potency [13] | Potency [14] | outcome [15] | Potency [16]

O=S(=O)(Cl)Cl
inactive: Potency [1] | outcome [2] | Potency [20] | Potency [4] | Potency [5] | Potency [6] | Potency [7] | Potency [8] | max response [9] 15.4% | Potency [10] | Potency [11] | Potency [12] | Potency [13] | Potency [14] | outcome [15] | Potency [16]

COC1CC(=C(c2cccs2)c2cccs2)C[N+](C)(C)C1 (centres undefined)
inactive: Potency [1] | outcome [2] | Potency [20] | Potency [4] | Potency [5] | Potency [6] | Potency [7] | Potency [8] | max response [9] -21.7% | Potency [10] | Potency [11] | Potency [12] | Potency [13] | Potency [14] | outcome [15] | Potency [16]

Cc1ccccc1
inactive: Potency [1] | outcome [2] | Potency [3] | Potency [17] | Potency [4] | Potency [5] | Potency [6] | Potency [7] | Potency [8] | max response [9] 11.7% | Potency [10] | Potency [11] | Potency [12] | Potency [14] | outcome [15] | Potency [16]

O=C(O)CCCOc1ccc(Cl)cc1Cl
inactive: Potency [1] | outcome [2] | Potency [3] | Potency [17] | Potency [4] | Potency [5] | Potency [6] | Potency [7] | max response [9] 28.1% and -0.413% | Potency [10] | Potency [11] | Potency [12] | Potency [13] | Potency [14] | outcome [15] | Potency [16]

CCCN(CCC)c1c([N+](=O)[O-])cc(C(C)C)cc1[N+](=O)[O-]
inactive: Potency [1] | outcome [2] | Potency [3] | Potency [17] | Potency [4] | Potency [5] | Potency [6] | Potency [7] | Potency [8] | max response [9] 9.58% | Potency [10] | Potency [11] | Potency [12] | Potency [13] | Potency [14] | outcome [15]

C=C(C)C(=O)OCCCCOC(=O)C(=C)C
inactive: Potency [1] | outcome [2] | Potency [18] | activity change, positive = activation [19] 2.2% | Potency [20] | Potency [17] | Potency [4] | Potency [5] | Potency [6] | Potency [7] | Potency [8] | max response [9] 5.43% | Potency [11] | Potency [12] | Potency [13] | Potency [14] | outcome [15]
